How the values were obtained:
Test in all cases: SPOT peptide array binding signal intensity (averaged, normalized) (arbitrary units (background-subtracted, floor 0; scale differs between SH3 domains)); higher = stronger binding of the SH3 domain to the peptide
AgAbp1 = target: AgAbp1
Method in brief: (§1)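 To measure binding, SH3 domains from four yeast species were fused to GST, expressed in E. coli BL21(DE3) and purified on glutathione Sepharose. Each domain was incubated at 10 μg/ml overnight at 4°C on cellulose membranes with synthetic 15-mer peptides whose cysteines were replaced by serines. Anti-GST antibody, an HRP anti-mouse secondary and luminol were used for detection, and images were quantified with Genespotter. Reported binding signal is normalized, background-subtracted spot intensity averaged over replicates, in arbitrary units that differ between domains.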

AgBbc1 = target: AgBbc1
Method in brief: as §1

AgBem1-D1 = target: AgBem1-D1
Method in brief: as §1

AgBzz1-D1 = target: AgBzz1-D1
Method in brief: as §1

AgBzz1-D2 = target: AgBzz1-D2
Method in brief: as §1

AgCyk3 = target: AgCyk3
Method in brief: as §1

AgFus1 = target: AgFus1
Method in brief: as §1

AgHof1 = target: AgHof1
Method in brief: as §1

AgHse1 = target: AgHse1
Method in brief: as §1

AgLsb1 = target: AgLsb1
Method in brief: as §1

AgLsb4 = target: AgLsb4
Method in brief: as §1

AgMyo5 = target: AgMyo5
Method in brief: as §1

AgNbp2 = target: AgNbp2
Method in brief: as §1

AgRvs167 = target: AgRvs167
Method in brief: as §1

AgSho1 = target: AgSho1
Method in brief: as §1

AgSla1-D1-D2 = target: AgSla1-D1-D2
Method in brief: as §1

AgSla1-D3 = target: AgSla1-D3
Method in brief: as §1

CaAbp1-D1 = target: CaAbp1-D1
Method in brief: as §1

CaAbp1-D2 = target: CaAbp1-D2
Method in brief: as §1

CaBbc1 = target: CaBbc1
Method in brief: as §1

CaBem1-D1 = target: CaBem1-D1
Method in brief: as §1

CaBzz1-D1 = target: CaBzz1-D1
Method in brief: as §1

CaBzz1-D2 = target: CaBzz1-D2
Method in brief: as §1

CaCyk3 = target: CaCyk3
Method in brief: as §1

CaFus1 = target: CaFus1
Method in brief: as §1

CaHof1 = target: CaHof1
Method in brief: as §1

CaHse1 = target: CaHse1
Method in brief: as §1

CaLsb1 = target: CaLsb1
Method in brief: as §1

CaLsb4 = target: CaLsb4
Method in brief: as §1

CaMyo5 = target: CaMyo5
Method in brief: as §1

CaNbp2 = target: CaNbp2
Method in brief: as §1

CaRvs167 = target: CaRvs167
Method in brief: as §1

CaRvs167-3 = target: CaRvs167-3
Method in brief: as §1

CaSho1 = target: CaSho1
Method in brief: as §1

CaSla1-D1-D2 = target: CaSla1-D1-D2
Method in brief: as §1

CaSla1-D3 = target: CaSla1-D3
Method in brief: as §1

ScAbp1 = target: ScAbp1
Method in brief: as §1

ScBbc1 = target: ScBbc1
Method in brief: as §1

ScBem1-D1 = target: ScBem1-D1
Method in brief: as §1

ScBzz1-D1 = target: ScBzz1-D1
Method in brief: as §1

ScBzz1-D2 = target: ScBzz1-D2
Method in brief: as §1

ScCyk3 = target: ScCyk3
Method in brief: as §1

ScFus1 = target: ScFus1
Method in brief: as §1

ScHof1 = target: ScHof1
Method in brief: as §1

ScHse1 = target: ScHse1
Method in brief: as §1

ScLsb1 = target: ScLsb1
Method in brief: as §1

ScLsb2 = target: ScLsb2
Method in brief: as §1

ScLsb3 = target: ScLsb3
Method in brief: as §1

ScLsb4 = target: ScLsb4
Method in brief: as §1

ScMyo3 = target: ScMyo3
Method in brief: as §1

ScMyo5 = target: ScMyo5
Method in brief: as §1

ScNbp2 = target: ScNbp2
Method in brief: as §1

ScPex13 = target: ScPex13
Method in brief: as §1

ScRvs167 = target: ScRvs167
Method in brief: as §1

ScSho1 = target: ScSho1
Method in brief: as §1

ScSla1-D1-D2 = target: ScSla1-D1-D2
Method in brief: as §1

ScSla1-D3 = target: ScSla1-D3
Method in brief: as §1

SpAbp1-D1 = target: SpAbp1-D1
Method in brief: as §1

SpBbc1 = target: SpBbc1
Method in brief: as §1

SpBzz1-D1 = target: SpBzz1-D1
Method in brief: as §1

SpBzz1-D2 = target: SpBzz1-D2
Method in brief: as §1

SpCyk3 = target: SpCyk3
Method in brief: as §1

SpHof1 = target: SpHof1
Method in brief: as §1

SpHof1-2 = target: SpHof1-2
Method in brief: as §1

SpHof1-3 = target: SpHof1-3
Method in brief: as §1

SpHse1 = target: SpHse1
Method in brief: as §1

SpLsb1 = target: SpLsb1
Method in brief: as §1

SpLsb4 = target: SpLsb4
Method in brief: as §1

SpMyo1 = target: SpMyo1
Method in brief: as §1

SpNbp2 = target: SpNbp2
Method in brief: as §1

SpPex13 = target: SpPex13
Method in brief: as §1

SpRvs167 = target: SpRvs167
Method in brief: as §1

SpSla1-D1-D2 = target: SpSla1-D1-D2
Method in brief: as §1

SpSla1-D3 = target: SpSla1-D3
Method in brief: as §1

B1: unnamed (peptide)
chain: HKVLRPFLLRRLKKD
SPOT peptide array binding signal intensity (AgAbp1): 172 | SPOT peptide array binding signal intensity (AgBbc1): ≤ 0 | SPOT peptide array binding signal intensity (AgBem1-D1): ≤ 0 | SPOT peptide array binding signal intensity (AgBzz1-D1): 1.5 | SPOT peptide array binding signal intensity (AgBzz1-D2): 31.5 | SPOT peptide array binding signal intensity (AgCyk3): ≤ 0 | SPOT peptide array binding signal intensity (AgFus1): 479 | SPOT peptide array binding signal intensity (AgHof1): 39.4 | SPOT peptide array binding signal intensity (AgHse1): 2970 | SPOT peptide array binding signal intensity (AgLsb1): 0.5 | SPOT peptide array binding signal intensity (AgLsb4): 19.5 | SPOT peptide array binding signal intensity (AgMyo5): ≤ 0 | SPOT peptide array binding signal intensity (AgNbp2): 45.8 | SPOT peptide array binding signal intensity (AgRvs167): 0.5 | SPOT peptide array binding signal intensity (AgSho1): 156 | SPOT peptide array binding signal intensity (AgSla1-D1-D2): 27 | SPOT peptide array binding signal intensity (AgSla1-D3): 2.75 | SPOT peptide array binding signal intensity (CaAbp1-D1): 569 | SPOT peptide array binding signal intensity (CaAbp1-D2): 617 | SPOT peptide array binding signal intensity (CaBbc1): ≤ 0 | SPOT peptide array binding signal intensity (CaBem1-D1): 3.5 | SPOT peptide array binding signal intensity (CaBzz1-D1): ≤ 0 | SPOT peptide array binding signal intensity (CaBzz1-D2): ≤ 0 | SPOT peptide array binding signal intensity (CaCyk3): ≤ 0 | SPOT peptide array binding signal intensity (CaFus1): 2980 | SPOT peptide array binding signal intensity (CaHof1): 7.63e-06 | SPOT peptide array binding signal intensity (CaHse1): 124 | SPOT peptide array binding signal intensity (CaLsb1): ≤ 0 | SPOT peptide array binding signal intensity (CaLsb4): ≤ 0 | SPOT peptide array binding signal intensity (CaMyo5): ≤ 0 | SPOT peptide array binding signal intensity (CaNbp2): 715 | SPOT peptide array binding signal intensity (CaRvs167): 6.08 | SPOT peptide array binding signal intensity (CaRvs167-3): 281 | SPOT peptide array binding signal intensity (CaSho1): 736 | SPOT peptide array binding signal intensity (CaSla1-D1-D2): 8.5 | SPOT peptide array binding signal intensity (CaSla1-D3): 15.5 | SPOT peptide array binding signal intensity (ScAbp1): 271 | SPOT peptide array binding signal intensity (ScBbc1): ≤ 0 | SPOT peptide array binding signal intensity (ScBem1-D1): 19.5 | SPOT peptide array binding signal intensity (ScBzz1-D1): 22.5 | SPOT peptide array binding signal intensity (ScBzz1-D2): ≤ 0 | SPOT peptide array binding signal intensity (ScCyk3): 38 | SPOT peptide array binding signal intensity (ScFus1): 742 | SPOT peptide array binding signal intensity (ScHof1): ≤ 0 | SPOT peptide array binding signal intensity (ScHse1): 2170 | SPOT peptide array binding signal intensity (ScLsb1): ≤ 0 | SPOT peptide array binding signal intensity (ScLsb2): ≤ 0 | SPOT peptide array binding signal intensity (ScLsb3): ≤ 0 | SPOT peptide array binding signal intensity (ScLsb4): ≤ 0 | SPOT peptide array binding signal intensity (ScMyo3): 1.12 | SPOT peptide array binding signal intensity (ScMyo5): 2.5 | SPOT peptide array binding signal intensity (ScNbp2): 102 | SPOT peptide array binding signal intensity (ScPex13): 0.5 | SPOT peptide array binding signal intensity (ScRvs167): 3.42 | SPOT peptide array binding signal intensity (ScSho1): 994 | SPOT peptide array binding signal intensity (ScSla1-D1-D2): ≤ 0 | SPOT peptide array binding signal intensity (ScSla1-D3): 3.25 | SPOT peptide array binding signal intensity (SpAbp1-D1): 250 | SPOT peptide array binding signal intensity (SpBbc1): 3 | SPOT peptide array binding signal intensity (SpBzz1-D1): 70 | SPOT peptide array binding signal intensity (SpBzz1-D2): 7.63e-06 | SPOT peptide array binding signal intensity (SpCyk3): 1.5 | SPOT peptide array binding signal intensity (SpHof1): 74.8 | SPOT peptide array binding signal intensity (SpHof1-2): 4 | SPOT peptide array binding signal intensity (SpHof1-3): 1720 | SPOT peptide array binding signal intensity (SpHse1): 2230 | SPOT peptide array binding signal intensity (SpLsb1): ≤ 0 | SPOT peptide array binding signal intensity (SpLsb4): ≤ 0 | SPOT peptide array binding signal intensity (SpMyo1): 2.62 | SPOT peptide array binding signal intensity (SpNbp2): 222 | SPOT peptide array binding signal intensity (SpPex13): 13.5 | SPOT peptide array binding signal intensity (SpRvs167): 0.333 | SPOT peptide array binding signal intensity (SpSla1-D1-D2): ≤ 0 | SPOT peptide array binding signal intensity (SpSla1-D3): 5.5

— the supplement of paper PMC4466140
